From PubChem BioAssay (NCI) come the findings set out here.

Structures are written as SMILES. Compounds without any hit were thinned out: in the full panel of roughly 79,000, 15% have a hit. Activity calls are given as the source filed them. No stated cut-off is given here; in the data, active means growth inhibition above about 70%; inactive means the rest.

The first experiment is described as follows: NCI Yeast Anticancer Drug Screen. Data for the mec2-1 strain (AID 157). Conditions: S. cerevisiae mec2-1 strain, at 50.0 µM, hits give high values. The method in brief:
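Using mec2-1 yeast: add compound, measure growth, express inhibition versus vehicle-treated cultures.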
With `C=C(C)C1CC2=C(O1)C(=O)c1ccccc1C2=O` (configuration not stated), the growth inhibition is 82.5% (active).

Take `CC(C)C1=CC2=CCC3C(C)(C(=O)O)CCCC3(C)C2CC1` (configuration not stated) (tested in a mixture with another compound): the growth inhibition was 75.7% (active).

In the case of `ClCC1CSC2(CCCCC2)O1` (configuration not stated), the growth inhibition was 20.9% (inactive).

With `Oc1cccc2ccc(SSc3ccc4cccc(O)c4n3)nc12`, the growth inhibition is 95.7% (active).

A further experiment is described as follows: NCI Yeast Anticancer Drug Screen. Data for the sgs1 mgt1 strain (AID 161).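 Further: 0% = growth of cultures given vehicle only.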 Conditions: S. cerevisiae sgs1 mgt1 strain, at 5.0 µM (retest, dose inferred, filed as 0.5), hits give high values. The gist of the method:
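Yeast cells carrying a defined DNA-repair defect were exposed to test compounds. Growth inhibition was measured relative to vehicle-treated controls.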
For `CCC(c1ccc(OC)cc1)C(O)(CC)c1ccc(OC)cc1` (configuration not stated), the growth inhibition is -11% (inactive).

In the case of `Cc1c(Cl)c(S(N)(=O)=O)cc2c1NC=NS2(=O)=O`, the growth inhibition is -2% (inactive).

For `CCCCCCCCNc1ncnc2c1cnn2C`, the growth inhibition is -2% (inactive).

`Cc1cc(N)c(C)c2c1[nH]c1ccc(Br)cc12`: the growth inhibition is -6% (inactive).

For the compound `C(=C\c1cnnc2ccccc12)/c1ccco1`, the growth inhibition is 6% (inactive).

For `Cc1cc(N(CCCCl)CCCCl)ccc1C=Nc1cccc(Cl)c1`, the growth inhibition was -4% (inactive).

Regarding `CCC[CH2][Sn]([CH2]CCC)([O]C(=O)c1cc(F)ccc1F)[O]C(=O)c1cc(F)ccc1F`, the growth inhibition was 33% (inactive).

On to `O=[N+]([O-])c1ccc(N2N=NC(CN3CCOCC3)C2N2CCOCC2)cc1` (configuration not stated), for which the growth inhibition was 1% (inactive).

In the case of `O=CC(I)=C(c1ccccc1)c1ccccc1`, the growth inhibition is 9% (inactive).

Consider `CCC/C(=N\O)S(=O)(=O)c1ccc(NN=O)nc1`, for which the growth inhibition is 3% (inactive).

On to `COc1cc(Cc2n[nH]c(=S)n2-c2ccccc2)c(S(N)(=O)=O)cc1OC`, for which the growth inhibition is 9% (inactive).

Consider `CC(=O)Nc1ccc(C(C)(C)c2ccc(C)cc2)cc1`, for which the growth inhibition is -1% (inactive).

Take `CC(C)=NOc1ccc([N+](=O)[O-])cc1[N+](=O)[O-]`: the growth inhibition was 17% (inactive).
